Screen size: about 1,200 compounds; about 650 (54%) were called active. Inconclusive results (about 5%) are left out.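 Rule for the calls: active = signal-lowering curve whose fitted half-maximal concentration is at or below ten times the top valid dose tested; inconclusive = flat curve with 30 to 70% inhibition, or poor fit; inactive = signal increase, flat within 30%, or potency beyond limit.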 The set was probably picked from earlier hits. Only a sample is shown. Results with a measured potency or affinity are listed apart.
Assay: inhibitors of LMP1-driven NF-kB reporter, dose response, cell-based, HEK293, luciferase, cherry-pick (AID 588343)
Conditions: HEK293 LMP1 TES2 NF-kB luciferase reporter, 16 h; series mostly up to 35 µM

outcome, inactive:
COc1ccc(NC(=O)C2CCCN(S(=O)(=O)c3cccc4nonc34)C2)c(OC)c1 (stereo not drawn)
Cc1ccc(C)c(N2CCN(S(=O)(=O)c3ccc4c(c3)CCN4C(=O)CCC(=O)O)CC2)c1
O=C(N1CCOCC1)N1CCN(S(=O)(=O)c2ccc(Cl)cc2)C1
COc1ccc(/C=C\C(=O)NCc2ccc3c(c2)cc(C)n3C)cc1OC
COc1ccc(/C=N/N=C/c2ccc(OC)c(OC)c2)cc1OC
Cc1cc(C)c(S(=O)(=O)Nc2nnc(CC(C)C)s2)c(C)c1
CC1(C)CC(NS(=O)(=O)c2ccc(F)cc2)CC(C)(C)N1
O=C(Nc1ccncc1)OCc1ccccc1
CN(C)CC(C)(C)CNS(=O)(=O)c1ccc(OC(F)(F)F)cc1
COc1ccc(NC(=O)COC(=O)/C=C/c2ccc(OC)c(S(=O)(=O)N3CCOCC3)c2)cc1
COc1ccc(C(=O)N2CC(=O)Nc3ccccc32)cc1S(=O)(=O)N1CCCC1
O=C(O)[C@@H]1[C@H]2C[C@H]3c4[nH]c5ccccc5c4CCN3C[C@@H]2CC[C@@H]1O
CCc1ccccc1N(CC(=O)NCc1ccco1)C(=O)c1snc(C(N)=O)c1N
CC(C)(C)C(=O)Nc1nnc(SCC(=O)Nc2ccc3c(c2)OCO3)s1
COc1ccc(-n2c(SCC(=O)Nc3ccc4c(c3)OCO4)nc3c(c2=O)SCC3)cc1
COC(=O)c1ccc(CSc2nc3c(c(=O)n2-c2ccc(C)cc2)SCC3)o1
O=C(Cn1ccc(C(F)(F)F)n1)Nc1cccc(S(=O)(=O)N2CCCCC2)c1
O=C(CN1CCN(S(=O)(=O)c2ccc(F)cc2)CC1)Nc1cccc(C(F)(F)F)c1
Cc1cccc(C)c1NC(=O)CN(C)C(=O)c1ccc(-c2cccc(C(F)(F)F)c2)o1
O=C(NCCc1cn2ccccc2n1)C1CCCCC1
Cc1ccc(-n2ccc(=O)c(C(=O)Nc3ccc(S(=O)(=O)N4CCOCC4)cc3)n2)cc1
NC(=O)N/N=C/c1ccc(N2CCOCC2)s1
Cc1ccc(CNC(=O)C(=O)NCC2OCCN2S(=O)(=O)c2ccc(Cl)cc2)cc1 (stereo not drawn)
CN(C)CCCC1(c2ccc(F)cc2)OCc2cc(C#N)ccc21 (stereo not drawn)
CC(=O)O[C@]1(C(C)=O)CC[C@H]2[C@@H]3C=C(C)C4=CC(=O)CC[C@@H]4[C@H]3CC[C@@]21C
CC(C)Oc1ccc(C2CC(=O)NC2=O)cc1 (stereo not drawn)
COc1ccc(/C(CC2OC(=O)c3ccccc32)=N\NC(N)=O)cc1 (stereo not drawn)
COc1cc(NC(=S)N2CCN(CCO)CC2)cc(OC)c1
Cc1ccc(/C=N/NC(=O)c2cc(-c3ccccc3)nc3ccccc23)o1
COC(=O)c1[nH]c2cccc(C)c2c1NC(=O)CN1CCCc2ccccc21
CCCCOc1ccc2c(c1)/C(=C(\C(Cl)=C(Cl)Cl)[N+](=O)[O-])N2
COCCNC(=O)C(=O)NCC1OCCN1C(=O)c1ccc(Cl)cc1 (stereo not drawn)
COCCCn1cnnc1SCC(=O)Nc1ccc(S(=O)(=O)N2CCCC2)cc1
CNc1ccc(Br)cc(C(=O)/C=C/c2cccc(OC)c2)c1=O
CN(CCNC(=O)C1CCN(S(=O)(=O)N2CCOCC2)CC1)CCc1ccccc1
Cn1cccc1/C=N/n1c(-c2ccc(Cl)cc2Cl)n[nH]c1=S
COc1ccc(CN2C(=O)c3cccnc3C2Nc2cc(Cl)ccc2OC)cc1 (stereo not drawn)
COc1ccc(-c2nc(C)ncc2-c2ccccc2)c(O)c1
O=C(COC(=O)c1cc2ccccc2cc1O)NCc1ccccc1
O=C(Nc1ccccn1)NC1CCCCC1
Cc1ccc(NC(=O)NNS(=O)(=O)c2ccc(Br)cc2)cc1
CC1CN(c2cc(=O)n(-c3ccccc3)c(=O)[nH]2)CC(C)O1 (stereo not drawn)
Cc1ccc(-n2nc(C(=O)NCc3ccc(C)o3)c3c4ccccc4n(C)c3c2=O)cc1
Nc1nc(N)nc(-c2cc(Cl)ccc2Cl)n1
COc1ccccc1NC(=O)Cn1nnc(-c2ccccc2NS(=O)(=O)c2ccccc2)n1
CC1CCCN(C(=O)COC(=O)c2n[nH]c3ccccc23)C1 (stereo not drawn)
COc1ccc(S(=O)(=O)NCC(c2cccnc2)N2CCN(c3ccc(F)cc3)CC2)cc1C (stereo not drawn)
COc1ccc(-c2[nH]ncc2/C=N\NS(=O)(=O)c2ccc(Cl)cc2)cc1
CC1(C)CC(=O)C(CC2=C(O)CC(C)(C)CC2=O)=C(O)C1
CSc1ccccc1OCc1cc(C(=O)N2CCC[C@H]2C(N)=O)no1
COc1ccccc1OCc1ccc(C(=O)c2ccccc2)cc1
Cc1ccc(C(=O)NCC(=O)N(C)Cc2cccc(F)c2)s1
CCCC(=O)C1=C(O)C(C(=O)OC)C(C)(C)CC1=Nc1ccncc1 (stereo not drawn)
CSc1ccccc1NC(=O)CN1CCCCC1C (stereo not drawn)
CCSc1nnc(NC(=O)CCn2c(=O)oc3ccccc32)s1
O=C(CN1C(=O)c2ccccc2C1=O)NNC1=NS(=O)(=O)c2ccccc21
CCOc1cc(C(=O)OC(C)C(=O)Nc2ncc(Cl)cc2Cl)ccc1OCC(=O)N1CCOCC1 (stereo not drawn)
Cc1onc(-c2c(Cl)cccc2Cl)c1C(=O)N[C@@H]1C(=O)N2[C@@H]1SC(C)(C)[C@@H]2C(=O)O
COc1ccccc1N1CCN(CCCNC(=O)C2CCCN(c3ncnc4c3nc3n4CCCCC3)C2)CC1 (stereo not drawn)
C=CCN1CCN(C(CC(C)C)c2nnnn2CCOC)CC1 (stereo not drawn)
Cn1c(CC(=O)Nc2ccc(F)cc2)nnc1SCC(=O)Nc1nncs1
O=C(Cn1nc(C(F)(F)F)c2c1CCC2)NC1CCCCC1
O=C(O)CCc1nc(-c2ccc(Cl)cc2)no1
O=C(CCCN1C(=O)[C@H]2CC=CC[C@H]2C1=O)NCc1nc(-c2ccc(Cl)cc2)no1
Cc1ccccc1NC(=O)CN1C(=O)S/C(=C\c2cccn2-c2cccc(C(=O)O)c2)C1=O
COc1ccc(NC(=O)CCS(=O)(=O)c2ccc3c(c2)CCN3C(C)=O)cc1
COc1ccc(N2C(=O)C(=O)/C(=C(/O)c3ccc(C)cc3)C2c2cccnc2)cc1 (stereo not drawn)
CC(=O)Nc1ccc(OCCCNC(=O)c2c(-c3ccccc3)noc2C)cc1
COC(=O)c1ccc(COc2ccccc2/C=C/C(=O)c2ccc(OCC(=O)O)cc2)cc1
Cc1ccc(C)c(S(=O)(=O)N2CCN(CC(=O)N3CCc4ccccc4C3)CC2)c1
CCc1c(C)nc2cc(-c3ccc(OC)c(OC)c3)nn2c1NCC1CC1
NC(=O)C1(Nc2ccc([N+](=O)[O-])cc2)CCCC1
O=C(C1CCCCC1)N1CCN(c2ncccn2)CC1
CCCCCC(=O)N1CCN(c2ccc(C(C)=O)cc2F)CC1
CCN(CC)Cc1cc(Nc2ccnc3cc(Cl)ccc23)ccc1O
O=C1CCC(C(=O)N2CCCCCC2)CN1CCc1ccc(Cl)cc1 (stereo not drawn)
COc1ccc(OC)c2[nH]c(=O)c(CCNC(=O)c3ccc(S(=O)(=O)N(C)C)cc3)cc12
O=C(c1sc2cc([N+](=O)[O-])ccc2c1Cl)N1CCOCC1
COc1ccc(-c2cn3nc4c(nc3n2)CCCC4)cc1
O=C(O)c1cccc(NC(=O)c2cn(-c3ccccc3)nc2-c2ccc(F)cc2)c1
O=C(CCC(=O)NNC(=O)Nc1cccc(Cl)c1)NCc1ccccc1
CC(C)(C)c1cc(C(=O)NNC(=O)Nc2cccc(Cl)c2)n(Cc2ccccc2)n1
CC(CN1CCCCC1)OC(=O)c1ccc2c(c1)OCO2 (stereo not drawn)
COc1cccc(CC(=O)NNC(=O)c2ccc3c(c2)OCO3)c1
COC(=O)C1=C(C)N(CCCC(=O)O)C(=O)NC1c1cccc(Cl)c1Cl (stereo not drawn)
Cn1cc(SCC(=O)NCC2CCCO2)c2ccccc21 (stereo not drawn)
COc1ccc(CN(C(=O)c2nsc(Cl)c2Cl)C(C(=O)NC2CCCC2)c2ccc(C)cc2)cc1 (stereo not drawn)
CCc1nnc(NC(=O)c2ccc(S(=O)(=O)N3CCOCC3)cc2)s1
CN(Cc1ccc(F)cc1)C(=O)CN1CCN(S(=O)(=O)c2ccc3c(c2)OCCCO3)CC1
Cc1c(C=O)c2ccccn2c1C(=O)c1ccccc1Cl
COc1cc(/C=N/NC(=O)c2cccc(S(=O)(=O)N3CCOCC3)c2)cc(OC)c1O
Cc1ccc(S(=O)(=O)N2CCCCC2)cc1NC(=O)CNc1ccccc1N1CCCC1=O
CC(=O)c1ccccc1OCC(=O)Nc1cccc(S(=O)(=O)N2CCCC2)c1
Cc1ccc(-c2nnn(CC(=O)N(Cc3ccco3)C(C(=O)NC(C)(C)C)c3ccncc3)n2)o1 (stereo not drawn)
COc1ccc(/C=N/NC(=O)COc2ccccc2-c2ccccc2)cc1
CCOC(=O)Cc1csc(N/N=C\c2ccc(N(C)C)cc2)n1
COc1ccccc1C(=O)NC(=O)CSc1nnc(N)s1
Cc1ccc(N(Cc2cc3ccccc3[nH]c2=O)C(=O)c2ccco2)c(C)c1
COc1ccc(N2CCN(CCNC(=O)CCCn3c(=O)[nH]c4cc(Cl)ccc4c3=O)CC2)cc1
Cc1ccc(CN2C(=O)CCC2C(=O)NCCCN2CCC(C)CC2)cc1 (stereo not drawn)
COc1ccc(-c2nc(CS(=O)CC(=O)NCc3ccc(Cl)cc3)c(C)o2)cc1 (stereo not drawn)
CC1CC(C)CN(S(=O)(=O)c2ccc(NC(=O)CCN3C(=O)C4CC=CCC4C3=O)cc2)C1 (stereo not drawn)
CC1(C)CN(Cc2ccccc2)C(=O)[C@H]1CC(=O)Nc1ccccc1
